# Bioassay records: PubChem BioAssay, National Center for Advancing Translational Sciences (NCATS)
# SARS PLpro yeast – blocks SARS-CoV papain-like protease in a yeast assay | S. cerevisiae expressing SARS-CoV PLpro, growth rescue | Potency, µM (doses to about 32.9 µM), inactives show at the highest dose activity, positive = growth rescue, hits mostly activators | 0.19% of 330,000 active; calls by dose curve; also: 0% is about no effect; nearly all actives have a fitted effect of over 55% in size
# Pf growth 96h – P. falciparum growth inhibition at 96 hour, primary screen for plastid delayed-death inhibitors; P. falciparum luciferase reporter growth, 96 h; Potency, µM (doses to about 28.7 µM), without a hit: top-dose activity change, negative = inhibition, usual class: inhibitors; 6.9% of 320,000 active; AID 504834; also: % is scaled to controls: 0 for no effect and ±100 for the full control effect
#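 96 h incubation, 37 C, 5% CO2, of luciferase-reporter P. falciparum-infected RBCs (2% hematocrit, 0.05% parasitemia final) with test compounds; endpoint luminescence.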
# AMA1 RON2 block – inhibitors of Plasmodium falciparum AMA1-RON2 interaction; AlphaScreen AMA1-biotinylated RON2 peptide binding; Potency, µM (top dose mostly 58.2 µM), for inactives: at the highest dose activity change, negative = inhibition, hits mostly inhibitors; 0.2% of 360,000 active;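 also: 0% = vehicle wells and -100% = peptide control; nearly all actives have a fitted effect of over 45% in size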
#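 AMA1 (3D7) with his tag at 25 nM final met compounds first, then biotinylated RON2 peptide at 25 nM; detection used donor plus acceptor beads, 10 µg/mL apiece, read by AlphaScreen after 30 min at room temperature.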
# Pf growth 48h – P. falciparum growth inhibition at 48 hours (one generation) | P. falciparum luciferase growth in erythrocytes, 48 h | Potency, µM (top dose mostly 28.7 µM), for the others: top-dose activity change, negative = inhibition, most hits filed as inhibitors | 5.9% of 310,000 active | AID 504832; also: % is scaled to controls: 0 for no effect and ±100 for the full control effect
#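 Firefly luciferase activity from engineered P. falciparum reports growth; inhibitors lower the luminescent signal. Cultures contained 2% hematocrit erythrocytes at 0.1% final parasitemia.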
# Starred values were filed as active, the others as inactive; ? = inconclusive; . = not tested or not shown; [ ] = another dose, or the depositor's remark. Most compounds without a hit are left out; they make up all but 9.4% or so of the library. Unless noted, calls follow the shape of the dose curve; as a rule, active = well fitted curve in the direction sought with a large enough effect; inconclusive = small, poorly fitted or top-dose-only effect, or another doubt; inactive = no such curve, though single readings can be large; an effect the other way counts as inactive or inconclusive. Potency is read from the fitted curve at half-maximal effect.
SMILES,SARS PLpro yeast,Pf growth 96h,AMA1 RON2 block,Pf growth 48h
COc1ccc(/C=c2\s/c(=C/C(=O)c3ccc(C)cc3)[nH]c2=O)c(OC)c1,-2%,53%,39%,-4%
Oc1ccc(NCc2ccccc2OCc2ccccc2F)cc1,1%,?,?,10µM*
CC(C)(O)C1CC[C@@](C)([C@@H]2CC[C@]3(C)[C@H]2[C@H](O)CC2[C@@]4(C)CCC(O)C(C)(C)C4C(OC4OC(CO)C(O)C(O)C4O[C@@H]4OCC(O)C(O)C4O)C[C@]23C)O1 (stereo partly drawn),8%,.,5%,.
Oc1cccc(NC(=S)Nc2ccccc2)c1,1%,128%,10%,54%
COC(=O)[C@@]1(Cc2ccc(F)cc2)[C@H]2c3cc(C(=O)N(C)C)n(Cc4ccc(Cl)c(C(F)(F)F)c4)c3C[C@H]2CN1C(=O)c1ccccc1,.,.,-5%,.
O=C(CN1CCN(S(=O)(=O)c2cccc(Cl)c2)CC1)NCC1(N2CCOCC2)CCCCC1,-1%,?,8%,10µM*
O=C(Nc1nccs1)C(NS(=O)(=O)c1ccc(Br)s1)c1ccccc1 (stereo not drawn),?,5%,11%,10%
Cc1cc(NC(=O)CCl)nn1C,17%,10µM*,-1%,?
Cc1ccc(-c2nnn(CC(=O)N3c4ccccc4CCc4ccccc43)n2)cc1,-6%,?,3%,10µM*
Cc1cc(C)n2c(Br)c(CSc3nc4ccccc4o3)nc2n1,-11%,12%,-5%,71%
Cc1ccc2c(c1)C1CN(C)CCC1N2C(=O)COc1ccccc1F (stereo not drawn),1%,12µM*,-12%,?
COc1ccc(NC(=O)c2cc3ccc4c5ccccc5[nH]c4c3cc2O)cc1,1%,5.9µM*,?,?
CCCCn1c(N)c(N(CCOC)C(=O)c2cc(-c3ccc(C)cc3)nc3ccccc23)c(=O)[nH]c1=O,2%,12µM*,19%,?
N#CCC(CNc1ncc(C(F)(F)F)cc1Cl)OC(=O)c1ccc(Cl)cc1 (stereo not drawn),-22%,?,17%,?
CCOC(=O)Cc1ccc(Nc2nc(NC)nc3ccsc23)cc1,.,.,-4%,.
CC(C)COC(=O)CCNc1n[nH]c(=O)[nH]c1=O,2%,9.3µM*,11%,0%
CC(=O)Nc1ccc(NS(C)(=O)=O)cc1,-7%,4.7µM*,0%,.
Cc1ccc(Cn2c(O)c(N=NC(=S)Nc3ccccc3F)c3ccccc32)cc1,0%,12%,59%,?
COc1ccc(CCNC(=O)c2nnn(-c3cccc(C)c3)c2N)cc1OC,2%,.,11%,-24%
O=S(=O)(CC(c1ccccc1)N1CCCCC1)c1ccc(Cl)cc1 (stereo not drawn),-1%,1%,-4%,-4%
CCn1c(SCC(=O)Nc2ccccc2F)nnc1-c1ccoc1C,1%,?,0%,7%
c1ccc(-c2cnnn2-c2ccccc2)cc1,-6%,0.83µM*,0%,24%
CC(C)(C)c1nc(N2CCN(C(=O)c3ccco3)CC2)c2nnn(Cc3ccccc3Cl)c2n1,0%,.,?,1.7µM*
Cc1cc(C)cc(N2Cc3ccccc3C2)c1,-5%,4.1µM*,-3%,.
O=C(Nc1ccc(Oc2ncccn2)cc1)c1ccco1,-2%,21%,10%,40%
SMILES,SARS PLpro yeast,Pf growth 96h,AMA1 RON2 block,Pf growth 48h
CCOC(=O)c1c(C)n(-c2ccc(C)cc2)c2ccc(O)c(CN(C)C)c12,0%,32%,-17%,10µM*
Cc1ccc(-c2cc(C(=O)N/N=C/c3ccoc3)c3ccccc3n2)cc1,?,9.3µM*,37%,-1%
CCc1nc2ccc(C(=O)N3CCN(S(=O)(=O)CC)CC3)cn2c1N(C)C(=O)C1CCCCC1,.,.,6%,.
Cc1c(OCC(=O)NCc2cccnc2)ccc2c3c(c(=O)oc12)CCCC3,1%,13µM*,-2%,-10%
Cc1c(N(C(=O)CNC(=O)c2ccccc2)C2(C(=O)NC3CCCCC3)CCCCC2)c(=O)n(-c2ccccc2)n1C,2%,?,10%,5.9µM*
CCc1noc(C)c1C(=O)Nc1cccc(S(=O)(=O)N2CCCCCC2)c1,.,-18%,0%,?
CCOc1ccccc1NC(=O)c1sc2nc(C)nc(N3CCOCC3)c2c1C,10%,-7%,21%,?
